# Screening results: PubChem BioAssay, National Center for Advancing Translational Sciences (NCATS)
# Compounds with a hit are over-represented: about 2.8% of the library has one in this group of screens.
# RGS4 inh = Inhibitors of Regulator of G Protein Signaling (RGS) 4: qHTS | Regulator of G-protein signaling 4 (Homo sapiens), P49798 | Transcreener GDP fluorescence polarization, RGS4-accelerated GTP hydrolysis | Potency, µM (highest dose often 114 µM), inactives show at the top dose activity change, negative = inhibition, most hits filed as inhibitors | actives 0.039% (n = 390,000) | AID 504845, 2011; active = well fitted inhibition curve with a large enough effect; inconclusive = small, poorly fitted or top-dose-only effect; inactive = no such curve, though single readings can be large or run the other way; also: potency is read from the fitted curve at half-maximal effect; % is scaled to controls: 0 for no effect and ±100 for the full control effect; nearly all actives have a fitted effect of over 75% in size
# Target sequence (P49798 whole entry, looked up): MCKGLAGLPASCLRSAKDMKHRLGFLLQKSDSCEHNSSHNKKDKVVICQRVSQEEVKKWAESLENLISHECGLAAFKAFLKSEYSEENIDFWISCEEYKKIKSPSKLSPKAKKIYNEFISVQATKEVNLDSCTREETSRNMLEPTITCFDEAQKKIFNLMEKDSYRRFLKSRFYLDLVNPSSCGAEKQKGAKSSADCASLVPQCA
#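 MLSMR compounds (23 nl, pin-transferred) preincubated 10 min at room temperature with a 500nM (2x) first reagent, then RGS4 at 900nM (2x) plus Transcreener GDP mix added; fluorescence polarization (620/688 nm) read before and after 90 min at 30 °C.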
# DRD3 antagonist = qHTS of D3 Dopamine Receptor Antagonist: qHTS | max response, negative = inhibition, % | actives 2.5% (n = 360,000) | D3R cells, DiscoveRx beta-arrestin luminescence, antagonist mode; hits give low values | AID 652054, 2013; in the data active = max response below about -50%; inconclusive = no clear call, values can overlap the other calls; also: % is scaled to controls: 0 for no effect and ±100 for the full control effect
#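 Cells plated overnight at 1500 cells/well, then exposed to library compounds with dopamine controls for 90 minutes at 37 degrees C. DiscoveRx reagent added for 30–60 minutes at room temperature; luminescence read, quantitative HTS format.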
# DRD3 agonist = qHTS of D3 Dopamine Receptor Agonist: qHTS. max activation, %. D3R DiscoveRx beta-arrestin cells, luminescence, 90 min. actives 0.58% (n = 410,000); in the data active = max activation above about 30%; also: 0% is about no effect
#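 Agonist mode: compounds and dopamine controls were applied to plated cells for 90 min at 37 degrees C after an overnight attachment at 1500 cells/well. Luminescent read-out followed 30 - 60 minutes at room temperature with DiscoveRx detection reagent.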
# LDHA inh = qHTS assay for inhibitors of human lactate dehydrogenase; L-lactate dehydrogenase A chain (Homo sapiens), P00338; purified LDHA, NADH/diaphorase-resazurin fluorescence; hits give low values; activity change, % (values are at about 110 or 230 µM); actives 0.15% (n = 480,000); AID 1347041, 2019; in the data active = activity change below about -30%; inconclusive = mostly about -25% to -30%;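 also: plate controls were DMSO wells for no effect and wells without enzyme for full effect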
#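 Resorufin fluorescence (ex540/em590), read at 0 and 20 min after diaphorase/resazurin addition, reports the NADH left after a 5 min room-temperature reaction of 2 nM human LDH5 with 0.06 mM NADH and 0.2 mM pyruvate.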
# Akt phos inh = HTS Assay for Inhibitors of Akt Phophorylation: Primary Screen | activity change, % for hits at 50 µM | actives 0.32% (n = 360,000) | Neuro2A IGF-stimulated pAkt S473 HTRF, 20 min; hits give low values; in the data active = activity change below about -80%; inconclusive = mostly about -51% to -80%; also: % is scaled to controls: 0 for no effect and ±100 for the full control effect
#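 Neuro2A cells in DMEM with 0.5% FBS, overnight at 37 deg C, given compound at single 50 µM final, then IGF (6 nM final) for 20 min at 37 deg C. Lysed; phospho-Akt Ser473 by HTRF after 24 h, 665/615 ratio.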
# PI4K2A block = qHTS for small molecular inhibitors of PI4K2A; activity change, negative = inhibition, % at 76.9 µM; actives 0.13% (n = 420,000); purified PI4K2A, ADP-Glo luminescence, 1 h; hits give low values; in the data active = activity change below about -50%; inconclusive = mostly about -30% to -49%;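 also: -100% = wells without enzyme as full effect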
# Target sequence (Q9BTU6 whole entry, looked up): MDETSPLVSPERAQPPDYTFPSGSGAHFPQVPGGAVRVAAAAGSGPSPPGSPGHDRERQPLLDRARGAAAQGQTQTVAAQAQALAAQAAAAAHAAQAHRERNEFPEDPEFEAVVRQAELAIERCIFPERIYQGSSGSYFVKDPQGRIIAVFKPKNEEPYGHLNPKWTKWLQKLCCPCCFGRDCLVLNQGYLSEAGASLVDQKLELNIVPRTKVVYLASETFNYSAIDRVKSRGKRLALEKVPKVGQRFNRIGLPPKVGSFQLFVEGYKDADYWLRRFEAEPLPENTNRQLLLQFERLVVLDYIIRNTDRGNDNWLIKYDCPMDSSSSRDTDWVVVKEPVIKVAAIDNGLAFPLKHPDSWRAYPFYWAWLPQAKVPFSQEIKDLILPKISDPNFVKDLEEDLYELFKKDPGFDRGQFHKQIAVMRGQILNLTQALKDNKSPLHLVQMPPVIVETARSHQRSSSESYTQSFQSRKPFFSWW
#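 ADP-Glo luminescence measured ADP generated by PI4K2A enzyme (4 ug/mL before mixing) with 1.2 mM PI substrate (pre-mix) and 300 microM ATP (pre-mix). Tris pH7.5 buffer with MgCl2, Triton X-100; 1 h reaction at ambient temperature.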
# * = called active by the depositor; i = inactive; ? = inconclusive; / = no result shown; [ ] = remark or other dose.
SMILES,RGS4 inh,DRD3 antagonist,DRD3 agonist,LDHA inh,Akt phos inh,PI4K2A block
Cc1ccc(OCC(O)CN2CCN(CC(O)COc3ccc(C)cc3)CC2)cc1 (centres undefined),4%,?,-11,-2,i,-6
CN(C)c1ccc(C(=O)NNC(=O)c2ccc(F)cc2)cc1,/,/,/,7,/,/
CC(C)COc1ccc(C(=O)Nc2ccc(N3CCN(S(C)(=O)=O)CC3)cc2)cc1,/,/,/,-35*,/,/
COCc1cc(C)[nH]c(=O)c1C#N,-11%,-53*,-10,-3,i,-1
CC(=O)NCCOc1ccc(C(=O)O)cc1,-6%,-55*,9,-3,i,10
CCc1nc2ccccc2c(C(=O)OCC(=O)Nc2cccc(S(=O)(=O)N3CCOCC3)c2)c1C,-6%,105,33*,3,/,1
O=C(NCc1ccccc1CN1CCCC1)c1ccc(S(=O)(=O)Nc2ccccc2)cc1,/,-59*,-10,-6,i,6
CCOC(=O)C1=C(Cn2cnc3ccccc32)NC(=O)NC1c1ccc(Cl)cc1 (centres undefined),-16%,28,32*,-4,i,-3
Cc1ccc(C(=O)NC(=S)Nc2ccccc2C(F)(F)F)cc1C,6%,-80*,-1,-9,i,-17
CCN(Cc1nc2ccccc2c(=O)[nH]1)C(=O)c1cc(C2CC2)nn1-c1ccccc1,-9%,2,5,-2,i,5
COc1ccccc1C1CCN(Cc2ccccc2Cl)CC1,13%,-75*,-42,-8,i,1
CCC1Oc2nc(SC)nnc2-c2ccccc2N1C(C)=O (centres undefined),/,/,/,-3,/,/
CCN(CC)C1=NC(C(F)(F)F)(C(F)(F)F)N=C(c2cccc(OC)c2)O1,/,/,/,0,/,/
CS(=O)(=O)N(Cc1csc(-c2cccs2)n1)C1CCN(C(=O)c2c(F)cccc2F)CC1,/,/,/,9,/,/
Cc1ccc(-n2nc3c(N4CCCC(C(=O)NCCN(C)C)C4)nnc(C)c3c2C)cc1 (centres undefined),/,/,/,8,/,/
CCC(=O)N1CCc2cc(S(=O)(=O)NC(C(=O)NCc3ccc(F)cc3)C(C)C)ccc21 (centres undefined),-17%,-16,-2,-5,i,0
CCOC(=O)c1cnc2ccc(OCC)cc2c1N(C)Cc1ccccc1,1%,8,68*,9,i,-3
O=C(CCC1COc2ccccc2O1)Nc1cccnc1 (centres undefined),-22%,25,33*,-2,i,3
COc1ccccc1C1CCN(Cc2cccc([N+](=O)[O-])c2)CC1,22%,-95*,-23,0,i,0
CNc1nc(-c2ccc(NC(C)=O)cc2F)cs1,/,/,/,0,/,/
CN(C)c1cc(CNC(=O)c2ccc3c(c2)CCC(=O)N3)ccn1,/,/,/,-8,/,/
CSCCCNC(=S)Nc1cccc(Br)c1,/,/,/,2,/,/
COc1ccc(N=C2NC(=O)S/C2=C\c2ccc(N(C)C)cc2)cc1,-27%,-66*,-16,-4,i,-5
O=C(CNC(=O)c1cccc(Br)c1)N/N=C/c1cc(Br)cc(Br)c1O,-37%,-71*,-30,-1,i,1
CC1=C/C(=C(/c2cc(C)c(O)c(Br)c2)c2ccccc2S(=O)(=O)O)C=C(Br)C1=O,-38%,-60*,-17,36,i,?
SMILES,RGS4 inh,DRD3 antagonist,DRD3 agonist,LDHA inh,Akt phos inh,PI4K2A block
Cc1cc(-n2c(C)cc(-c3csc(N)n3)c2C)no1,/,/,/,-1,/,/
COc1ccccc1N=c1oc2cc(O)ccc2cc1C(=O)NCC1CCCO1 (centres undefined),9%,19,2,14,i,-11
Cc1cc2oc(C(=O)NCC(c3cccs3)N(C)C)cc(=O)c2cc1C (centres undefined),/,/,/,13,/,/
CC1(C)CC(=O)c2cc(OCC(=O)N3CCCCCC3)ccc2O1,9%,-71*,-12,0,i,-5
C=CCNc1nc(C(=O)OCC(=O)NC(C)c2ccc(F)cc2)cs1 (centres undefined),/,/,/,-12,/,/
CC1CN(C(=O)COc2ncnc3ccccc23)CC(C)O1 (centres undefined),2%[11.4 µM],4,2,-5,-105%*,-9
C/C=C/c1ccc(OCCN2CCc3ccccc3C2)c(OC)c1,-31%,-76*,-20,-8,i,3
O=C(CCc1nc2ccccc2c(=O)[nH]1)Nc1ccc(F)cc1,-15%,-54*,-3,-12,i,3
CN1CCc2c(c(N3CCOCC3)nc3sc(C(N)=O)c(N)c23)C1,/,/,/,7,/,/
O=C1C(Cl)=C(NCCc2ccccc2)C(=O)N1CCc1ccccc1,8%,-8,0,-5,i,0
Cc1ccccc1C(=O)N1CCN(c2oc(-c3ccco3)nc2C#N)CC1,/,/,/,-1,/,/
N#C/C(=C/c1ccc(C#N)cc1)C(=O)Nc1ccc(N2CCOCC2)cc1,/,/,/,4,/,/
COc1cccc(-n2cnc3c2NC(=O)CC3c2ccsc2)c1 (centres undefined),/,/,/,75,/,/
CN(CC(=O)N1CCN(c2oc(-c3ccco3)nc2C#N)CC1)Cc1cccc(Cl)c1Cl,/,/,/,0,/,/
O=C(c1noc2c1CCCCC2)N1CCN(c2cccc(Cl)c2)CC1,-19%,/,-7,-5,/,2
CCCCN(C)S(=O)(=O)c1ccc(C(=O)Nc2nnc(CSC)o2)cc1,9%,-98*,-2,1,i,1
Cc1c(C(=O)NC(=S)Nc2cccnc2)cccc1[N+](=O)[O-],-1%,-65*,-14,1,i,2
CC(=O)N1CCc2c(sc(NC(=O)Cc3ccccc3)c2C(N)=O)C1,-4%,0,-10,0,i,4
Fc1ccc(CCNC(=S)NC2CCCCC2)cc1,/,/,/,-13,/,/
COc1cc2c3c(c1)C(C)=CC(C)(C)N3C(=O)C2=O,-28%,-10,-8,2,i,12
CC(C)NC(=O)NC(=O)COC(=O)c1cc2c(s1)CCC2,/,/,/,-2,/,/
Nc1nc(NCc2ccco2)nc(N2CCN(Cc3ccccc3)CC2)c1[N+](=O)[O-],-26%,-79*,-14,-5,i,2
COc1ccccc1-c1nnc(NC(=O)C(C)C)s1,29%,-75*,-2,-4,i,0
